# Reference: PubChem BioAssay AID1159580 (chemical genetic matrix, 2015)
# Values joined by “and” are separate entries in the source; they are usually repeats but may differ in a detail not shown here. Equal values may be shown once. The campaign covered roughly 5,500 compounds. About 2,000 (36%) were called active. Inconclusive results (about 18%) are left out. No stated cut-off is given here; in the data, active means normalized growth mostly below about 0.91 (no sharp cut-off); inconclusive means no clear call, values can overlap the other calls; inactive means mostly above about 0.92. Some of the results follow. Where a structure was tested more than once in an assay, its records may differ in their call.
# Assay: chemical genetic growth profiling, strain panel (AID 1159580);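 further: tested at 20 µM; growth read once vehicle control cultures reached saturation at 30 °C; 1 = growth at the plate median or of vehicle wells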
# Settings: growth OD
smiles,measurement,setting,value
O=c1cc(-c2ccccc2)oc2cc(O)cc(O)c12,normalized growth,"S. cerevisiae deletion strains, locus YJR075W, strain HOC1, stronger effect = lower value",0.924 (inactive)
same,normalized growth,"S. cerevisiae deletion strains, locus YKL009W, strain mrt4, stronger effect = lower value",0.667 (active)
same,normalized growth,"S. cerevisiae deletion strains, locus YKL068W, stronger effect = lower value",0.943 (inactive)
same,normalized growth,"S. cerevisiae deletion strains, locus YKL085W, strain MDH1 (second series), stronger effect = lower value",0.888 (active)
same,normalized growth,"S. cerevisiae deletion strains, locus YKL085W, strain MDH1, stronger effect = lower value",0.888 (active)
same,normalized growth,"S. cerevisiae deletion strains, locus YKL160W, strain elf1, stronger effect = lower value",0.908 (inactive) and 0.809 (active)
same,normalized growth,"S. cerevisiae deletion strains, locus YKL190W, strain CNB1, stronger effect = lower value",0.941 (inactive)
same,normalized growth,"S. cerevisiae deletion strains, locus YKR001C, strain vps1, stronger effect = lower value",0.813 (active)
same,normalized growth,"S. cerevisiae deletion strains, locus YKR026C, strain gcn3, stronger effect = lower value",0.94 (inactive) and 0.912 (active)
same,normalized growth,"S. cerevisiae deletion strains, locus YKR091W, strain srl3, stronger effect = lower value",0.943 (inactive) and 0.912 (active)
same,normalized growth,"S. cerevisiae deletion strains, locus YLL001W, strain dnm1, stronger effect = lower value",0.94 (inactive) and 0.905 (inactive)
same,normalized growth,"S. cerevisiae deletion strains, locus YLL026W, stronger effect = lower value",0.936 (inactive) and 0.919 (active)
same,normalized growth,"S. cerevisiae deletion strains, locus YLL041C, strain sdh2, stronger effect = lower value",0.946 (inactive) and 0.915 (active)
same,normalized growth,"S. cerevisiae deletion strains, locus YLR027C, strain aat2, stronger effect = lower value",0.943 (inactive) and 0.867 (active)
same,normalized growth,"S. cerevisiae deletion strains, locus YLR039C, strain RIC1, stronger effect = lower value",0.715 (inactive)
same,normalized growth,"S. cerevisiae deletion strains, locus YLR058C, strain SHM2, stronger effect = lower value",0.965 (inactive)
same,normalized growth,"S. cerevisiae deletion strains, locus YLR102C, strain apc9, stronger effect = lower value",0.947 (inactive)
same,normalized growth,"S. cerevisiae deletion strains, locus YLR113W, strain HOG1, stronger effect = lower value",0.831 (active)
same,normalized growth,"S. cerevisiae deletion strains, locus YLR221C, strain rsa3, stronger effect = lower value",0.944 (inactive) and 0.828 (active)
same,normalized growth,"S. cerevisiae deletion strains, locus YLR258W, strain gsy2, stronger effect = lower value",0.924 (inactive) and 0.838 (active)
same,normalized growth,"S. cerevisiae deletion strains, locus YLR262C, strain YPT6 (second series), stronger effect = lower value",0.677 (active) and 0.514 (active)
same,normalized growth,"S. cerevisiae deletion strains, locus YLR262C, strain YPT6, stronger effect = lower value",0.684 (inactive)
same,normalized growth,"S. cerevisiae deletion strains, locus YLR268W, strain sec22, stronger effect = lower value",0.837 (active)
same,normalized growth,"S. cerevisiae deletion strains, locus YLR320W, strain mms22, stronger effect = lower value",0.837 (active) and 0.73 (active)
same,normalized growth,"S. cerevisiae deletion strains, locus YLR330W, strain CHS5, stronger effect = lower value",0.972 (inactive)
same,normalized growth,"S. cerevisiae deletion strains, locus YLR342W, strain FKS1 (second series), stronger effect = lower value",0.862 (inactive)
same,normalized growth,"S. cerevisiae deletion strains, locus YLR342W, strain FKS1, stronger effect = lower value",0.946 (inactive) and 0.903 (active)
same,normalized growth,"S. cerevisiae deletion strains, locus YLR357W, strain rsc2, stronger effect = lower value",0.882 (inactive) and 0.838 (active)
same,normalized growth,"S. cerevisiae deletion strains, locus YLR370C, strain arc18, stronger effect = lower value",0.958 (inactive) and 0.933 (inactive)
same,normalized growth,"S. cerevisiae deletion strains, locus YLR371W, strain rom2, stronger effect = lower value",0.951 (inactive)
same,normalized growth,"S. cerevisiae deletion strains, locus YLR384C, strain iki3, stronger effect = lower value",0.938 (inactive) and 0.931 (inactive)
same,normalized growth,"S. cerevisiae deletion strains, locus YLR418C, strain cdc73, stronger effect = lower value",0.761 (active)
same,normalized growth,"S. cerevisiae deletion strains, locus YML016C, strain PPZ1, stronger effect = lower value",0.985 (inactive)
same,normalized growth,"S. cerevisiae deletion strains, locus YML032C, strain rad52, stronger effect = lower value",0.87 (active)
same,normalized growth,"S. cerevisiae deletion strains, locus YML120C, strain ndi1, stronger effect = lower value",0.944 (inactive) and 0.942 (inactive)
same,normalized growth,"S. cerevisiae deletion strains, locus YML124C, strain tub3, stronger effect = lower value",0.952 (inactive)
same,normalized growth,"S. cerevisiae deletion strains, locus YMR058W, strain fet3, stronger effect = lower value",0.893 (active) and 0.653 (active)
same,normalized growth,"S. cerevisiae deletion strains, locus YMR078C, strain ctf18, stronger effect = lower value",0.928 (inactive)
same,normalized growth,"S. cerevisiae deletion strains, locus YMR125W, strain sto1, stronger effect = lower value",0.929 (inactive) and 0.907 (inactive)
same,normalized growth,"S. cerevisiae deletion strains, locus YMR129W, stronger effect = lower value",0.94 (inactive)
same,normalized growth,"S. cerevisiae deletion strains, locus YMR205C, strain PFK2, stronger effect = lower value",0.87 (active) and 0.693 (active)
same,normalized growth,"S. cerevisiae deletion strains, locus YMR223W, strain ubp8, stronger effect = lower value",0.906 (inactive)
same,normalized growth,"S. cerevisiae deletion strains, locus YMR231W, strain pep5, stronger effect = lower value",0.934 (inactive) and 0.871 (active)
same,normalized growth,"S. cerevisiae deletion strains, locus YMR263W, strain SAP30, stronger effect = lower value",0.927 (inactive)
same,normalized growth,"S. cerevisiae deletion strains, locus YMR307W, strain GAS1, stronger effect = lower value",0.551 (active)
same,normalized growth,"S. cerevisiae deletion strains, locus YNL067W, strain RPL9B, stronger effect = lower value",0.898 (inactive)
same,normalized growth,"S. cerevisiae deletion strains, locus YNL071W, strain lat1, stronger effect = lower value",0.891 (active) and 0.727 (active)
same,normalized growth,"S. cerevisiae deletion strains, locus YNL128W, strain TEP1, stronger effect = lower value",0.972 (inactive)
same,normalized growth,"S. cerevisiae deletion strains, locus YNL153C, strain GIM3, stronger effect = lower value",0.931 (inactive)
same,normalized growth,"S. cerevisiae deletion strains, locus YNL183C, strain NPR1, stronger effect = lower value",0.894 (inactive)
same,normalized growth,"S. cerevisiae deletion strains, locus YNL209W, strain ssb2, stronger effect = lower value",0.954 (inactive) and 0.871 (active)
same,normalized growth,"S. cerevisiae deletion strains, locus YNL233W, strain BNI4, stronger effect = lower value",0.869 (active)
same,normalized growth,"S. cerevisiae deletion strains, locus YNL248C, strain rpa49, stronger effect = lower value",0.97 (inactive) and 0.818 (active)
same,normalized growth,"S. cerevisiae deletion strains, locus YNL250W, strain rad50, stronger effect = lower value",0.925 (inactive)
same,normalized growth,"S. cerevisiae deletion strains, locus YNL271C, strain bni1, stronger effect = lower value",0.904 (active)
same,normalized growth,"S. cerevisiae deletion strains, locus YNL298W, strain CLA4, stronger effect = lower value",0.893 (active)
same,normalized growth,"S. cerevisiae deletion strains, locus YNL307C, strain MCK1, stronger effect = lower value",0.834 (active)
same,normalized growth,"S. cerevisiae deletion strains, locus YNL322C, strain KRE1 (second series), stronger effect = lower value",0.97 (inactive) and 0.877 (active)
same,normalized growth,"S. cerevisiae deletion strains, locus YNL322C, strain KRE1, stronger effect = lower value",0.978 (inactive)
same,normalized growth,"S. cerevisiae deletion strains, locus YNR049C, strain mso1, stronger effect = lower value",0.966 (inactive) and 0.944 (inactive)
same,normalized growth,"S. cerevisiae deletion strains, locus YNR052C, strain pop2, stronger effect = lower value",0.944 (inactive)
same,normalized growth,"S. cerevisiae deletion strains, locus YOL006C, strain TOP1, stronger effect = lower value",0.686 (inactive)
same,normalized growth,"S. cerevisiae deletion strains, locus YOL012C, strain htz1",0.62 (inactive)
same,normalized growth,"S. cerevisiae deletion strains, locus YOL147C, strain pex11, stronger effect = lower value",0.929 (active)
same,normalized growth,"S. cerevisiae deletion strains, locus YOR001W, strain rrp6, stronger effect = lower value",0.941 (inactive) and 0.903 (inactive)
same,normalized growth,"S. cerevisiae deletion strains, locus YOR061W, strain CKA2, stronger effect = lower value",0.98 (inactive)
same,normalized growth,"S. cerevisiae deletion strains, locus YOR069W, strain VPS5, stronger effect = lower value",0.988 (inactive)
same,normalized growth,"S. cerevisiae deletion strains, locus YOR070C, strain gyp1, stronger effect = lower value",0.957 (inactive) and 0.875 (active)
same,normalized growth,"S. cerevisiae deletion strains, locus YOR080W, strain dia2, stronger effect = lower value",0.97 (inactive) and 0.934 (inactive)
same,normalized growth,"S. cerevisiae deletion strains, locus YOR083W, strain WHI5, stronger effect = lower value",0.912 (inactive) and 0.807 (active)
same,normalized growth,"S. cerevisiae deletion strains, locus YOR106W, strain vam3, stronger effect = lower value",0.915 (inactive) and 0.802 (active)
same,normalized growth,"S. cerevisiae deletion strains, locus YOR136W, strain idh2, stronger effect = lower value",0.968 (inactive)
same,normalized growth,"S. cerevisiae deletion strains, locus YOR144C, strain elg1, stronger effect = lower value",0.932 (active)
same,normalized growth,"S. cerevisiae deletion strains, locus YOR184W, strain ser1, stronger effect = lower value",0.761 (active)
same,normalized growth,"S. cerevisiae deletion strains, locus YOR231W, strain MKK1, stronger effect = lower value",0.905 (inactive)
same,normalized growth,"S. cerevisiae deletion strains, locus YOR265W, strain rbl2, stronger effect = lower value",0.947 (inactive) and 1.01 (inactive)
same,normalized growth,"S. cerevisiae deletion strains, locus YOR270C, strain vph1, stronger effect = lower value",0.746 (active) and 0.518 (active)
same,normalized growth,"S. cerevisiae deletion strains, locus YOR290C, strain snf2, stronger effect = lower value",0.901 (inactive) and 0.85 (active)
same,normalized growth,"S. cerevisiae deletion strains, locus YOR316C, strain cot1, stronger effect = lower value",0.945 (inactive)
same,normalized growth,"S. cerevisiae deletion strains, locus YPL051W, strain arl3, stronger effect = lower value",0.905 (active) and 0.701 (active)
same,normalized growth,"S. cerevisiae deletion strains, locus YPL055C, strain LGE1, stronger effect = lower value",0.91 (inactive)
same,normalized growth,"S. cerevisiae deletion strains, locus YPL078C, strain atp4, stronger effect = lower value",0.926 (inactive) and 0.776 (active)
same,normalized growth,"S. cerevisiae deletion strains, locus YPL106C, strain sse1, stronger effect = lower value",0.911 (inactive) and 0.879 (inactive)
same,normalized growth,"S. cerevisiae deletion strains, locus YPL240C, strain hsp82, stronger effect = lower value",0.962 (inactive) and 0.886 (active)
same,normalized growth,"S. cerevisiae deletion strains, locus YPL241C, strain CIN2, stronger effect = lower value",0.985 (inactive)
same,normalized growth,"S. cerevisiae deletion strains, locus YPL256C, strain CLN2, stronger effect = lower value",0.891 (inactive)
same,normalized growth,"S. cerevisiae deletion strains, locus YPR119W, strain clb2, stronger effect = lower value",0.937 (inactive)
same,normalized growth,"S. cerevisiae deletion strains, locus YPR141C, strain kar3, stronger effect = lower value",0.942 (inactive)
same,normalized growth,"S. cerevisiae deletion strains, locus YPR163C, strain tif3, stronger effect = lower value",0.883 (active)
same,normalized growth,"S. cerevisiae deletion strains, locus YPR167C, strain met16, stronger effect = lower value",0.947 (inactive)
same,normalized growth,"S. cerevisiae deletion strains, strain wtn01, stronger effect = lower value",0.912 (inactive)
same,normalized growth,"S. cerevisiae strains, strain wild type, stronger effect = lower value",0.956 (inactive)
